# From PubChem BioAssay
# ALOX12 inh: Primary qHTS assay for inhibitors of human arachidonate 12S-lipoxygenase (ALOX12): Round 2; Polyunsaturated fatty acid lipoxygenase ALOX12 (Homo sapiens), P18054; purified 12hLO, xylenol orange hydroperoxide absorbance; Potency, µM (doses to about 108 µM), for the others: at the highest dose activity change, negative = inhibition, actives largely listed as inhibitors; hit rate 1.1% among 580,000; AID 1671190, 2021; note: potency is the fitted concentration of half-maximal effect; % is set by controls: 0 for no effect and ±100 for the full control effect
#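 Purified human 12hLO at 150 nM in 25 mM Hepes, 0.01% Triton X-100, pH 7.0, preincubated 15 min at room temperature with compound. Reaction started with 40 uM arachidonic acid, 30 min at room temperature. Hydroperoxide measured by Fe-xylenol orange, 573/405 nm absorbance ratio.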
# Akt phos inh: HTS Assay for Inhibitors of Akt Phophorylation: Primary Screen. Neuro2A IGF-stimulated pAkt S473 HTRF, 20 min; stronger effect = lower value. hit rate 0.32% among 360,000. activity change, % for hits at 50 µM; in the data active = activity change below about -80%; inconclusive = mostly about -51% to -80%; note: % is set by controls: 0 for no effect and ±100 for the full control effect
#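 Single-point screen (50 µM final compound) in Neuro2A cells stimulated 20 min with 6 nM IGF at 37 deg C. After lysis, Ser473-phosphorylated Akt read by HTRF (ex 330 nm, em 615/665 nm) as the 665/615 ratio.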
# Vif-A3G inh: qHTS for Inhibitors of Vif-A3G Interactions: qHTS. DNA dC->dU-editing enzyme APOBEC-3G (Homo sapiens), Q9HC16. HeLa A3G-eYFP + Vif (tagged APOBEC3G with the HIV-1 protein that degrades it), YFP fluorescence, overnight. Potency, µM (series often up to 46.1 µM), inactives show top-dose activity, negative = active, actives largely listed as inhibitors. hit rate 0.076% among 410,000. AID 602310, 2012; note: potency is the fitted concentration of half-maximal effect; % is set by controls: 0 for no effect and ±100 for the full control effect; nearly all actives have a fitted effect of over 60% in size
#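 HeLa cells stably expressing Vif and C-terminally eYFP-tagged A3G, seeded overnight at 37 deg C, then exposed to compound by pintool overnight at 37 deg C. Rise in yellow fluorescence (Ex 488/Em 500-530, Acumen) marks blocked Vif-driven A3G degradation.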
# Vif-APOBEC3F blk: qHTS for Inhibitors of Vif-A3F Interactions: qHTS; HeLa A3F-eYFP + Vif (tagged APOBEC3F with the HIV-1 protein that degrades it), YFP fluorescence increase; Potency, µM (highest dose often 46.1 µM), without a hit: at the highest dose activity, negative = active; hit rate 0.2% among 390,000; AID 602313, 2012; note: potency is the fitted concentration of half-maximal effect; % of control where 0% means no effect; nearly all actives have a fitted effect of over 65% in size
#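 HeLa cells stably expressing Vif plus C-terminally eYFP-tagged A3F were seeded, incubated overnight at 37 deg C, dosed with compound, incubated overnight again at 37 deg C. Yellow fluorescence (Ex 488/Em 500-530) reported blocked Vif-mediated A3F-eYFP degradation.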
# PTAP TSG101 blk: qHTS Assay for Iinhibitors of HIV-1 Budding by Blocking the Interaction of PTAP/TSG101. Tumor susceptibility gene 101 protein (Homo sapiens), Q99816. Fluorescence polarization, FITC-PTAP peptide / Tsg101 binding. Potency, µM (top dose mostly 115 µM), without a hit: top-dose activity change, negative = inhibition, usual class: inhibitors. 340,000 tested, under 10 active; active = well fitted inhibition curve with a large enough effect in the main read-out, with a control signal flat, not every such curve was filed as active; inconclusive = small, poorly fitted or top-dose-only effect, or effect the other way, or a change in a side signal; inactive = no such curve, though single readings can be large or run the other way; note: potency is the fitted concentration of half-maximal effect; % of control where 0% means no effect
#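 Steps: Tsg101 binding domain dispensed (10 uM final), compounds pinned in DMSO, FITC-labeled PTAP-motif peptide added (50 nM final); after 20 min binding at room temperature, polarization measured.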
# ASM inhibitor: Inhibitors of Secretory Acid Sphingomyelinase (S-ASM): qHTS; Potency, µM (highest dose often 57.5 µM), for inactives: top-dose activity change, negative = inhibition, usual class: inhibitors; placental ASM, HMU-PC fluorogenic substrate, 60 min; hit rate 0.006% among 340,000; Sphingomyelin phosphodiesterase (Homo sapiens), P17405; note: potency is the fitted concentration of half-maximal effect
# Target sequence (P17405 47-631 limits assumed): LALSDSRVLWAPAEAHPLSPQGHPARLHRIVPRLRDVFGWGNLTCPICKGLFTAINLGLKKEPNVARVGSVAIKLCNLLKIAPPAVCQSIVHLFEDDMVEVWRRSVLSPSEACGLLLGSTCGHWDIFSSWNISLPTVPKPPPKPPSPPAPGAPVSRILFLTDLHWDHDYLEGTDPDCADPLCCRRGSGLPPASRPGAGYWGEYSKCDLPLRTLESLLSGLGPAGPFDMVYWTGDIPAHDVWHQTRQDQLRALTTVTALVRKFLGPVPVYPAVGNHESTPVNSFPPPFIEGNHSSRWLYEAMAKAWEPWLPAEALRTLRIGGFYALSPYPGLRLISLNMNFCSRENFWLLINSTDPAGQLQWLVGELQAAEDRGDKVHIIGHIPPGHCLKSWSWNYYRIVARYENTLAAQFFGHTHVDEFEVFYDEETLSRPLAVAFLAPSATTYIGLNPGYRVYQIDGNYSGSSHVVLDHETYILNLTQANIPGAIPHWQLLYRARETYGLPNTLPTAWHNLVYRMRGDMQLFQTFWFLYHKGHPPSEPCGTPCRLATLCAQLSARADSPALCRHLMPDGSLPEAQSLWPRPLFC
#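 Human placenta-derived ASM preincubated with compound 10 min at room temperature, then reacted with 9 uM (final) fluorogenic HMU-PC substrate for 60 min at 37 C. Stop solution raises pH to 10; fluorescence read at Ex 386/Em 447 nm.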
# The depositor's hits bear a star; i = inactive; u = inconclusive; x = no result shown; ! = repeats disagree. Most compounds without a hit are left out; they make up all but 1.4% or so of the library. Unless noted, calls come from the whole dose curve; as a rule, active = well fitted curve in the direction sought with a large enough effect; inconclusive = small, poorly fitted or top-dose-only effect, or another doubt; inactive = no such curve, though single readings can be large; an effect the other way counts as inactive or inconclusive.
SMILES,ALOX12 inh,Akt phos inh,Vif-A3G inh,Vif-APOBEC3F blk,PTAP TSG101 blk,ASM inhibitor
COC(=O)c1ccc(CSc2nnc(NC(=O)c3cc4c(s3)CCCC4)s2)cc1,0.0%,i,3.0%,4.3%,-0.6%,-0.4%
O=C(Nc1ccccc1Cl)c1nn(Cc2ccccc2)c(=O)c2ccccc12,12.2%,x,x,x,x,x
CCCNS(=O)(=O)c1ccc(OCC(=O)Nc2ccccc2F)cc1,-5.0%,-102.2%*,1.2%,5.0%,-7.2%,2.8%
CNC(=S)N/N=C(\C)c1ccc(N2CCOCC2)cc1,-10.4%,i,-1.5%,u,-3.3%,11.1%
COc1cc(CN2CCN(Cc3ccc(C)cc3)CC2)cc(OC)c1,0.501µM*,x,x,x,x,x
Cc1ccnc(NC(c2ccccc2F)c2ccc3cccnc3c2O)c1 (stereo not drawn),22.4µM*,x,-12.1%,7.9%,x,x
CCOC(=O)C1C(=O)C=C(/C=C/c2ccc(N(C)C)cc2)CC1c1ccccc1 (stereo not drawn),-7.0%,i,u,2.82µM*,u,-11.1%
O=C1C=C(c2cccc(Cl)c2O)C[C@@H](c2ccc(Cl)cc2)C1,11.2µM*,i,2.8%,-4.2%,-3.5%,-21.9%
CN(CC(=O)NC1(C#N)CCCCC1)Cc1ccc(C(F)(F)F)cc1,28.2µM*,x,x,x,x,x
COc1cc(NC(=S)Nc2cccc(Cl)c2Cl)c(OC)cc1Cl,-15.7%,i,-0.4%,2.2%,-2.7%,-8.7%
CCCC1=[N+](CC(=O)c2ccc(Br)cc2)CCn2cccc21,u,i,-22.6%,11.2µM*,0.4%,6.2%
Cc1cc(C)cc(NC(=O)CSc2nnc(-c3cccs3)n2-n2cccc2)c1,-55.9%,x,x,x,x,x
COc1cccc(NS(=O)(=O)c2ccc3c(c2)C2C=CCC2C(c2ccc(C(=O)O)cc2)N3)c1 (stereo not drawn),12.6µM*,i,2.1%,0.3%,-12.4%,-28.7%
O=C1NC(=S)S/C1=C\c1ccc(SCc2ccco2)o1,x,i,-16.4%,1.0%,17.0%,-2.6%
Oc1ccccc1CN1CCC(n2cc(-c3ccc(F)cc3)nn2)CC1,12.3%,x,x,x,x,x
CN(C)/C=C/C(=O)c1cnc(-c2ccccn2)s1,9.6%,i,2.2%,-2.2%,0.6%,-4.0%
NC(=O)c1c(NC(=S)Nc2ccccc2)sc2c1CCCC2,35.5µM*,i,-7.3%,-1.8%,-3.2%,1.5%
O=c1[nH]c(=S)[nH]c2nc(-c3ccccc3)cnc12,-5.8%,i,0.0%,7.7%,-2.0%,20.5%
O=C(/C=C/c1ccccc1Cl)Nc1ccccc1C(F)(F)F,-2.7%,x,x,x,x,x
O=C1C=C(c2cccc(Cl)c2)C[C@@H](c2ccc(Cl)cc2)C1,4.1%,i,-0.1%,3.4%,-3.0%,-14.1%
CCOc1cccc(C(=O)NC(=S)Nc2cccnc2)c1,-21.9%,i,-1.0%,-0.6%,-3.0%,1.8%
Cc1ccc(S(=O)(=O)N2CCN(C(=O)CSc3nc4ccccc4c(=O)[nH]3)CC2)cc1,0.0%,-95.3%*,-4.4%,u,-6.7%,1.7%
Oc1cccc(Nc2nc(-c3ccccc3)nc3ccccc23)c1,39.8µM*!,i,2.1%,0.3%,-1.1%,-13.5%
Cc1ccc(-n2nc3c(c2NC(=O)C(C)(C)C)CSC3)c(C)c1,13.5%,x,0.0%,-0.1%,-10.0%,2.3%
Cc1ccc2c(c1)c1c3n2CC(=C2C(=O)OC(C)(C)OC2=O)NC3CCC1 (stereo not drawn),11.2µM*,i,-1.8%,3.2%,-9.2%,0.0%
SMILES,ALOX12 inh,Akt phos inh,Vif-A3G inh,Vif-APOBEC3F blk,PTAP TSG101 blk,ASM inhibitor
CC(C)CCC1(CCNC(C)c2cccs2)CCOC(C)(C)C1 (stereo not drawn),-13.1%,i,5.5%,-17.6%,-2.0%,-2.9%
Cc1ccc(-c2cc3c(=O)n(CCNC(=O)Cc4ccc(Cl)cc4)ccn3n2)cc1C,39.8µM*,x,x,x,x,x
Cc1cc(=O)oc2cc(NC(=O)Cc3ccccc3F)ccc12,39.8µM*,x,x,x,x,x
CCN(CC)C(=O)Cc1nc(-c2cccs2)oc1C,12.0%,x,x,x,x,x
COC(=O)CCC(=O)Nc1sc(Cc2ccccc2)c(C)c1C(N)=O,20µM*,i,-4.6%,3.0%,-2.8%,-0.3%
Cc1ccc(S(=O)(=O)NNc2c3ccccc3nc3ccc(Cl)cc23)cc1,25.1µM*,i,-0.4%,-14.9%,x,x
Cc1ccc(/C=C/C(=O)Nc2ccc(Oc3ccccc3)cc2)o1,15.8µM*,i,-15.1%,-17.4%,0.2%,-1.7%
CC1C(=O)N(Cc2cn(Cc3ccco3)nn2)CCS(=O)(=O)N1Cc1ccc(-c2ccc(Cl)c(Cl)c2)cc1 (stereo not drawn),-41.1%,i,-19.2%,-31.4%,x,x
O=C1NCc2ccccc2CC12CCN(Cc1ccc(Oc3ccccc3)cc1)C2 (stereo not drawn),35.5µM*,x,x,x,x,x
CCN1CCN(CCOc2ccccc2OCc2ccccc2)CC1,u,i,6.0%,2.4%,-9.5%,3.4%
O=c1cc(-c2ccncc2)oc2c(-c3ccccc3Oc3ccccc3)nccc12,31.6µM*,x,x,x,x,x
COc1cc(-c2nc(CC(=O)NC3CCN(Cc4ccccc4)CC3)cs2)cc(OC)c1OC,-2.5%,x,x,x,x,x
COc1ccc(CN2CCCC(C(=O)N3CCc4ccccc4C3)C2)cc1OC (stereo not drawn),0.708µM*!,i,2.3%,-1.6%,-2.0%,0.4%
CCN(C(=O)c1ccc(C(=O)OC)s1)C1CCCC1,10.7%,x,x,x,x,x
CN(C)c1ccc(/C=C/c2ccnc3c(Cl)cccc23)cc1,x,x,3.55µM*,x,x,x
Cn1nc(Oc2nc(N3CCCCC3)nc(N3CCOCC3)n2)ccc1=O,-3.4%,x,x,x,x,x
COCC1CN(C)CC12CCN(Cc1ccc(OC)c(Cn3ccnc3)c1)CC2 (stereo not drawn),118.1%,x,x,x,x,x
Cc1cccn2c(=O)c3cc(C#N)c(=NC(=O)c4cccs4)n(CCCOC(C)C)c3nc12,170.5%,i,-8.2%,25.1µM*,-4.4%,i
